Compounds without any hit were thinned out: in the full panel of roughly 83,000, 20% have a hit.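 Values shown are percent growth following 48 h exposure of cells in 96-well plates to a single concentration of compound; below 10 was considered active.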 Values without a mark were called inactive. Calls of active or inactive are those of the source.
Assays:
Assay in all cases: NCI-60 one-dose screen, 48 h (100 = growth as untreated, 0 = no growth, -100 = all killed)
Conditions in all cases: 10 µM
NCI-H23 lung = system: NCI-H23 lung
NCI-H226 lung = system: NCI-H226 lung
NCI-H322M lung = system: NCI-H322M lung
HOP-62 NSCLC = system: HOP-62 NSCLC
NCI-H460 lung = system: NCI-H460 lung
HOP-92 NSCLC = system: HOP-92 NSCLC
NCI-H522 lung = system: NCI-H522 lung
A549/ATCC NSCLC = system: A549/ATCC NSCLC
786-0 renal = system: 786-0 renal
COLO 205 colon = system: COLO 205 colon
DU-145 prostate = system: DU-145 prostate
K-562 leukemia = system: K-562 leukemia
MALME-3M melanoma = system: MALME-3M melanoma
MDA-MB-231 breast = system: MDA-MB-231 breast
RXF 393 renal = system: RXF 393 renal
SF-268 CNS = system: SF-268 CNS
SF-295 CNS = system: SF-295 CNS
SF-539 CNS = system: SF-539 CNS
UACC-257 melanoma = system: UACC-257 melanoma
M14 melanoma = system: M14 melanoma

| SMILES | growth (NCI-H23 lung) | growth (NCI-H226 lung) | growth (NCI-H322M lung) | growth (HOP-62 NSCLC) | growth (NCI-H460 lung) | growth (HOP-92 NSCLC) | growth (NCI-H522 lung) | growth (A549/ATCC NSCLC) | growth (786-0 renal) | growth (COLO 205 colon) | growth (DU-145 prostate) | growth (K-562 leukemia) | growth (MALME-3M melanoma) | growth (MDA-MB-231 breast) | growth (RXF 393 renal) | growth (SF-268 CNS) | growth (SF-295 CNS) | growth (SF-539 CNS) | growth (UACC-257 melanoma) | growth (M14 melanoma) |
| --- | --- | --- | --- | --- | --- | --- | --- | --- | --- | --- | --- | --- | --- | --- | --- | --- | --- | --- | --- | --- |
| COc1ccc(CCN2C(=O)/C(=C/c3csc(C#N)n3)SC2=S)cc1OC | 38.5% | 100% | 101% | 111% | 98.4% | -5.19% (active) | -66.7% (active) | 95% | 21.1% | -27.5% (active) | -10.9% (active) | 1.08% (active) | 2.58% (active) | 95.7% | -1.04% (active) | 99.4% | 98.7% | -1.47% (active) | 13.4% | 2.13% (active) |
| Cc1cccc(NC(=O)CSc2nc3ccc(F)cc3c(=O)n2-c2ccc(Cl)cc2)c1C | 63% | 21.5% | 81.6% | 26.5% | 57.9% | 26.9% | 77% | 72.5% | 34.7% | 94.7% | 69.6% | 84.3% | 65.5% | 51.8% | 18.8% | 59.1% | 57.5% | 25.7% | 87.7% | 74% |
| O=C(NC(=S)N1CCN(c2ncnc3c2cnn3-c2ccccc2)CC1)c1ccc(Cl)cc1 | 55.5% | 52.3% | 66.8% | -2.01% (active) | 53.3% | 14.7% | 38% | 54.3% | 27.8% | 77.4% | 81.1% | 61.5% | 56.1% | 57.1% | 43.1% | 41.2% | 34.2% | 11.2% | 83.8% | 79.9% |
| COc1ccc2[nH]c(=O)c(CSc3nccc(-c4ccc(Cl)cc4)n3)cc2c1 | 33.9% | -26.1% (active) | 44.9% | 32.9% | 9.38% (active) | 4.58% (active) | -32.2% (active) | 2.57% (active) | -28.6% (active) | 20.5% | 44.8% | 23.2% | 46.4% | 18.4% | -23.7% (active) | 28.8% | -20.3% (active) | -70.3% (active) | 6.77% (active) | 55.2% |
| COc1ccc(CCN2C(=O)/C(=C/c3csc(C#N)n3)SC2=S)cc1 | 24.3% | 98.5% | 86.4% | 83.5% | 68.2% | -5.5% (active) | -69.8% (active) | 89% | -55.2% (active) | -75% (active) | 0.405% (active) | 1.79% (active) | 7.27% (active) | 15.8% | -3.89% (active) | 33.2% | 77.5% | -17.3% (active) | -35.3% (active) | -40.6% (active) |
| O=C(N/N=C/c1ccc(B(O)O)o1)c1[nH]c2ccc(Br)cc2c1-c1ccccc1 | 24% | 38.2% | 61.2% | 44.3% | 11% | 58.9% | -51% (active) | 31.1% | 41.6% | -43.2% (active) | 40.9% | 7.21% (active) | 61.1% | 28.1% | 1.27% (active) | 51.1% | -8.66% (active) | -33.4% (active) | 63.4% | 20.1% |
| O=C(Nc1cc(Cl)cc(Cl)c1)Nc1cc(Cl)cc(Cl)c1 | -21.1% (active) | -37.8% (active) | -5.15% (active) | -30.3% (active) | -16.2% (active) | -33.8% (active) | -36.1% (active) | 1.01% (active) | -1.4% (active) | -98.9% (active) | 15.2% | -25.5% (active) | -40.5% (active) | -65.6% (active) | -15.1% (active) | 9.6% (active) | -47.9% (active) | -46.2% (active) | -29.7% (active) | -77.9% (active) |
| O=C(c1ccccc1)n1ccc(-c2cc3cc(Br)ccc3oc2=O)n1 | 19% | 27.5% | 31.1% | 20% | 9.4% (active) | 34.7% | 1.16% (active) | 33.9% | 16.1% | 11% | 37.3% | 19.9% | 36.8% | 32% | 45.2% | 36.5% | 24.4% | 10.5% | 2.91% (active) | -4.71% (active) |
| N#Cc1c(NC(=O)c2ccc(C(O)(C(F)(F)F)C(F)(F)F)cc2)sc2c1CCC(=O)C2 | -81% (active) | -57.2% (active) | 19.1% | -17% (active) | 7.12% (active) | -55.7% (active) | -71.2% (active) | 9.39% (active) | -47.7% (active) | -89.3% (active) | 15.5% | -10.8% (active) | -92.5% (active) | -89.7% (active) | -89% (active) | -9.56% (active) | -97% (active) | -96.2% (active) | -61.6% (active) | -68% (active) |
| COc1cc(/C=N/NC(=O)c2ccc3nc(-c4ccc(Cl)cc4)[nH]c3c2)cc(OC)c1OC | -68.4% (active) | -50.5% (active) | 3.86% (active) | -77.5% (active) | -34.8% (active) | -64.5% (active) | -44.2% (active) | 29.2% | -4.1% (active) | -9.12% (active) | -28.7% (active) | -12.4% (active) | -92.8% (active) | -74.5% (active) | -84.3% (active) | -33.9% (active) | -73.7% (active) | -95.7% (active) | -47.7% (active) | -28% (active) |
| CC(=O)Nc1ccc(-n2cnc3cc(-c4ccc(O)cc4)ccc32)cc1C | 47.6% | 57% | 74.9% | 63.5% | 36.4% | 67.2% | -29.1% (active) | 47.5% | 55.7% | 93.9% | 60.8% | 41.2% | 58.9% | 49.3% | 43.4% | 53.1% | 52.8% | 41.5% | 61.2% | 42.3% |
| COc1cccc(/C=C2\N=C(C)N(CCc3ccc(S(N)(=O)=O)cc3)C2=O)c1 | 102% | 104% | 96.5% | 93.5% | 105% | 92.8% | 94.5% | 101% | 90.4% | 131% | 112% | 99.9% | 98.2% | 104% | 121% | 101% | 105% | 99.8% | 101% | 100% |
| COc1cc(NC(=O)c2cc(-c3ccc(F)cc3F)ccc2O)cc(OC)c1OC | 26.2% | 50.9% | 38.4% | 24% | 22.5% | -11.8% (active) | 7.09% (active) | 37.1% | 54% | 116% | 34.3% | 14% | 17.4% | 47.5% | 75.9% | 25.9% | 65.5% | 50.8% | 55.3% | 55.8% |
| O=C(c1ccc(Cl)cc1)C1[C@H](c2ccc(Br)cc2)[C@@H](c2ccccc2)NC12C(=O)Nc1ccccc12 (stereo not given in full) | -35.9% (active) | -72.4% (active) | 19.9% | -18.9% (active) | -33.8% (active) | -18% (active) | -4.55% (active) | 15% | -4.41% (active) | -88.9% (active) | 12.4% | -15.7% (active) | -35.9% (active) | -60.1% (active) | -59.8% (active) | 12.1% | -54.5% (active) | -57.7% (active) | -2.88% (active) | 29.4% |
| Cc1ccc2nc3c(nc2c1)c1cc(I)ccc1n3CCN(C)C | 17.8% | 39.9% | 20% | 31.3% | -2.92% (active) | 37.2% | 31.4% | 13.5% | 23.6% | -55.8% (active) | 13% | 4.47% (active) | 9.73% (active) | 14.8% | 29.8% | 45.4% | 17.3% | 26.4% | 41.9% | 16.3% |
